Screening results (PubChem)
FAS TE block – FAS thioesterase domain inhibitors, primary screen, biochemical, fluorescence intensity, uHTS; recombinant FAS-TE, OMFH fluorogenic substrate, fluorescence endpoint; inhibition, % at 15 µM; 360,000 compounds, 0.67% hits; AID 602261, 2012;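 active = compounds whose normalised, plate-corrected inhibition of enzyme fluorescence in the single-dose primary screen is 50% or more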;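 also: 0% = DMSO with enzyme and 100% = substrate without enzyme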
PfGluPho inh – PfG6PD enzyme inhibitors, primary screen, biochemical, fluorescence intensity, uHTS. glucose-6-phosphate dehydrogenase-6-phosphogluconolactonase (Plasmodium falciparum 3D7). PfGluPho enzyme, NADPH resazurin-diaphorase fluorescence. inhibition, % at 20 µM. 350,000 compounds, 0.78% hits;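 active = inhibition reaching at least a set limit at 20 µM in the primary screen, cut at about 59% in these data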;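 also: 0% = DMSO wells with substrate and 100% = DMSO wells lacking glucose-6-phosphate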
CRFR2-BP antag – antagonists of CRF-BP/CRF-R2 complex, primary screen, cell-based, HEK293, calcium dye fluorescence, uHTS | CRF-induced calcium fluorescence | inhibition, % at 11.8 µM | 350,000 compounds, 0.59% hits | AID 588475, 2011;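 active = inhibition of the ligand-induced calcium signal above about 50% at the single tested concentration, limit read from the data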
H9c2 protect – cardioprotection against H2O2-induced cell death, primary screen, uHTS, H9c2 cells, ATPLite luminescence; H9c2 cardiomyocytes, H2O2 injury protection, 2 h; protection from H2O2 cell death, % at 20 µM; 360,000 compounds, 0.63% hits;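 active = compounds giving at least 50% protection of heart cells from peroxide-induced death in the single-dose screen, raw or plate-pattern-corrected value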;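 also: 0% = DMSO wells with peroxide and 100% = DMSO wells without peroxide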
CRFBP-R2 agonist – agonists of CRF-BP/CRF-R2 complex, primary screen, cell-based, HEK293, calcium dye fluorescence, uHTS | calcium dye fluorescence (FLIPR); percent of saturating CRF peptide response | activation, % at 13.2 µM | CRF-binding protein / CRF receptor 2 complex (human) | 350,000 compounds, 0.46% hits;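 active = activation of at least 50%, plus an integration ratio under a set limit after plate pattern correction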;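 also: plate controls were neutral control wells without compound for no effect and CRF at EC100 for full effect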
aDG glyco up – activators of alpha-DG glycosylation, primary screen, uHTS, Pro5-aDG cells, AlphaScreen. alpha-DG glycosylation AlphaScreen (IIH6); 0% Pro5, 100% B10-LARGE cell signal. activation, % at 10 µM. 360,000 compounds, 0.22% hits;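 active = activation of at least 8% versus controls, or a plate z-score of at least 8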;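 also: Pro5 are CHO cells carrying HIG-tagged alpha-DG that lacks glycosylation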
Starred values were filed as active, the others as inactive; / = no result given. This is a sample that favours compounds with a hit; in the whole collection about 3.2% have one here.

SMILES	FAS TE block	PfGluPho inh	CRFR2-BP antag	H9c2 protect	CRFBP-R2 agonist	aDG glyco up
Cc1nn(CCC#N)c2c1P(=S)(N1CCCC1)OC(c1ccc(F)cc1)=N2 (configuration not stated)	25.8	65.4*	0.8	10.2	0.8	0.0
Cc1ccc(N2C(=O)CC(=O)NC2=O)c(C)c1	-7.0	-9.4	56.7*	1.1	-1.0	-0.2
CN1C(=O)/C(=C\c2ccc(N3CCCCC3)o2)C(=O)NC1=S	-8.2	1.2	-68.7	-3.3	130.1*	-0.3
CC(=O)c1ccc2c(c1)C1C(Cl)C(Sc3ccccc3[N+](=O)[O-])CC1C(c1ccccc1[N+](=O)[O-])N2 (configuration not stated)	16.2	59.4*	-63.0	35.5	0.6	-0.8
Cc1ccccc1NP(=O)(Oc1ccccc1F)Oc1ccccc1F	4.6	-12.9	-13.5	73.3*	0.4	-0.3
CCOC(=O)[C@]12Cc3cc(OC)ccc3[C@H]1N(CC(=O)OC)C(=O)c1cc(OC)ccc12	12.1	/	/	/	/	0.0
COc1cc(/C=C2\C[C@H]3[C@@H]4CC=C5C[C@@H](N6CCCC6)CC[C@]5(C)[C@H]4CC[C@]3(C)[C@H]2O)cc(OC)c1OC	-1.4	24.8	3.5	8.1	-0.5	1.5
COc1ccc2c(c1O)-c1c(OC)c(OC)cc3c1[C@H](C2)N(C)CC3	-1.9	-7.0	9.8	16.1	-1.1	0.4
CN1CC[C@@]2(C)c3cc(O)ccc3N(C)C2O1 (some centres not stated)	-11.0	64.4*	1.9	-2.6	0.8	1.3
O=P(NC(c1ccccc1)c1ccccc1)(Oc1ccccc1)Oc1ccccc1	-0.7	-14.7	-25.5	12.9	5.1	0.2
CN(C)c1ccc(C=C2C(=O)NC(=O)NC2=O)cc1	-5.7	26.3	-28.2	14.9	-0.8	0.1
CCN1CCN(c2nc3c(c(=O)[nH]2)CCCC3)CC1	-8.8	-16.2	1.8	62.1*	0.2	2.5
COC(=O)C1=C(c2ccc(OCc3ccccc3)cc2)C[C@@H]2CC[C@H]1N2C(=O)NCc1cccc(OC)c1	25.2	16.9	10.2	-5.1	0.8	0.8
CNc1ccc2oc(C[C@H]3O[C@@]4(CC[C@H]3C)O[C@H]([C@H](C)C(=O)c3ccc[nH]3)[C@H](C)C[C@H]4C)nc2c1C(=O)O	15.4	-34.0	-229.4	-41.8	211.2*	-0.4
CN1C(=O)/C(=C/c2ccc(Cl)s2)C(=O)NC1=S	-3.7	63.4*	-28.9	-10.5	1.9	0.0
COc1ccc(-n2nnnc2C(CCSC)N2CCC3(CC2)C(=O)NCN3c2ccccc2)cc1 (configuration not stated)	10.9	/	/	8.8	/	0.0
c1ccc(C(c2ccccc2)c2ccncc2)cc1	-10.4	-5.6	-22.6	7.0	0.7	0.3
CC(=O)N1N=C2C3CCN(CC3)C2C1c1cccc2ccccc12 (configuration not stated)	-7.1	-2.2	-132.4	-0.1	81.4*	0.0
CN(C)C1=NP(N(C)C)(N(C)C)=NC(c2ccccc2)=N1	-7.7	-6.0	51.8*	11.2	-0.6	0.1
O=C1NCN(c2ccccc2)C12CCN(C(c1ccnc3ccccc13)c1nnnn1-c1ccc3c(c1)OCCO3)CC2 (configuration not stated)	13.7	/	/	8.6	/	1.8
CCOc1ccc(N2C(=O)NC(=O)/C(=C\c3ccc(N4CCCCC4)o3)C2=O)cc1	-14.4	7.6	-40.5	11.2	56.9*	-0.4
C(#CCN1CCCCC1)CN1CCCCC1	-2.9	/	/	0.2	/	0.1
CC1(C)CSC(=NCc2ccccc2)N1	-3.4	-3.5	4.1	-5.2	190.8*	-0.2
C=CCN1CC[C@@]2(C)c3cc(O)ccc3CC1[C@@H]2C	-5.0	-19.6	13.1	12.8	8.4	-0.2
CC1[C@H]2Cc3ccc(O)cc3[C@]1(C)CCN2C (some centres not stated)	1.4	9.6	1.7	8.3	-1.1	-0.2
SMILES	FAS TE block	PfGluPho inh	CRFR2-BP antag	H9c2 protect	CRFBP-R2 agonist	aDG glyco up
CN1C(=O)C(=Cc2ccc(N3CCOCC3)o2)C(=O)N(C)C1=S	-10.7	15.6	-200.9	-4.7	239.1*	-0.4
O=C(N/N=C/c1c(O)n(CCC2=CCCCC2)c(=S)[nH]c1=O)c1ccccc1	24.8	-47.1	55.4*	65.9*	0.7	-0.2
CN(C(=O)Oc1ccc(C(=O)c2ccc(Cl)cc2)cc1)c1ccccc1	22.2	-4.4	50.2*	-4.7	9.4	0.2
Cc1ccc(N2C(=O)CC(=O)NC2=O)cc1	-3.0	1.3	9.8	0.9	1.6	-0.1
Cc1cc(OC(=O)c2cccs2)c2c3c(c(=O)oc2c1)CCCC3	45.1	21.1	52.5*	-19.8	11.8	1.7
CCN(CC)c1ccc(/C=N/c2sc3c(c2C#N)C2CCN3CC2)c(O)c1	-43.1	14.9	-159.5	-0.4	171.1*	0.3
CN1/C(=C\C=C2C(=O)NC(=O)NC2=O)C(C)(C)c2ccccc21	-46.7	-7.2	-383.3	16.6	377.5*	0.1
CNP(=O)(Oc1ccccc1)OC12CC3CC(CC(C3)C1)C2 (configuration not stated)	-0.1	-4.6	78.4*	5.9	1.6	0.0
Clc1ccc(C(c2ccc(Cl)cc2)n2cc[n+](CC(OCc3ccc(Cl)cc3Cl)c3ccc(Cl)cc3Cl)c2)cc1 (configuration not stated)	-128.6	54.2	22.5	-46.4	-0.1	3.4
C#C[C@]1(O)CC[C@H]2[C@@H]3CCC4=Cc5nc6nc7ccccc7n6cc5C[C@]4(C)[C@H]3CC[C@@]21C	19.3	19.8	-27.1	4.2	41.3	0.3
NC(Cc1ccc(F)cc1)c1csc(Nc2ncccn2)n1 (configuration not stated)	-5.1	/	/	0.5	/	0.9
C[C@]12CC[C@H](O)CC1=CC(=O)C1C2CC[C@]2(C)C(=O)CCC12 (some centres not stated)	-1.9	8.1	0.0	13.5	-0.7	0.0
CN1CCN(c2ccc(/C=C3\C(=O)NC(=S)N(c4cccc(Br)c4)C3=O)o2)CC1	-7.7	6.9	-179.8	-1.8	163.8*	-0.3
CC(=O)N1N=C2C3CCN(CC3)C2C1c1ccc(C)cc1 (configuration not stated)	-6.1	-8.0	-19.7	18.9	-3.7	-0.2
Cc1nn(Cc2ccccc2)c(Cl)c1C(=O)NC1CCCc2ccccc21 (configuration not stated)	30.4	-8.7	90.5*	5.7	1.8	0.3
O=C(c1cc([N+](=O)[O-])ccc1N1CCNCC1)N1CCOCC1	-12.2	7.0	4.8	9.4	-0.7	0.0
